Compound activity (PubChem BioAssay)
Shown is part of a subset that was picked to be rich in hits.
IL-1B inflam inh: inflammasome signaling inhibition, IL-1 beta readout | AID 743279 | THP-1 LPS/ATP IL-1B secretion, AlphaLISA, 16 h; hits give low values | activity change, % at 57.5 µM | 360,000 tested, 4.7% active; in the data active = activity change below about -50%; inconclusive = mostly about -30% to -49%
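Secreted IL-1B measured by AlphaLISA bead assay after 16 h compound exposure of THP-1 cells; compounds (final up to 57.5 uM) added 1 h before LPS (250 ng/mL) and ATP (1.25 mM) stimulation; lower signal means less secretion.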
HT1080 IDH1KD tx: kills HT-1080 cells with IDH1 knockdown; Potency, µM (top dose mostly 46.1 µM), most hits filed as cytotoxic; 360,000 tested, 2% active; HT-1080 IDH1 knockdown viability, ATP luminescence, 48 h; AID 686971
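CellTiter-Glo luminescence after 48 h compound exposure at 37 degrees C of IDH1-knockdown HT-1080 cells in 5% FBS RPMI. %Activity scaled between DMSO wells and cell-free media wells, with curves fitted and assigned curve classes.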
12-LOX inh: ALOX12 (human) lipoxygenase inhibition. P18054. purified 12hLO, xylenol orange hydroperoxide absorbance. Potency, µM (top dose mostly 108 µM), actives largely listed as inhibitors. 580,000 tested, 1.1% active. AID 1671190
Target sequence (P18054 whole entry, looked up): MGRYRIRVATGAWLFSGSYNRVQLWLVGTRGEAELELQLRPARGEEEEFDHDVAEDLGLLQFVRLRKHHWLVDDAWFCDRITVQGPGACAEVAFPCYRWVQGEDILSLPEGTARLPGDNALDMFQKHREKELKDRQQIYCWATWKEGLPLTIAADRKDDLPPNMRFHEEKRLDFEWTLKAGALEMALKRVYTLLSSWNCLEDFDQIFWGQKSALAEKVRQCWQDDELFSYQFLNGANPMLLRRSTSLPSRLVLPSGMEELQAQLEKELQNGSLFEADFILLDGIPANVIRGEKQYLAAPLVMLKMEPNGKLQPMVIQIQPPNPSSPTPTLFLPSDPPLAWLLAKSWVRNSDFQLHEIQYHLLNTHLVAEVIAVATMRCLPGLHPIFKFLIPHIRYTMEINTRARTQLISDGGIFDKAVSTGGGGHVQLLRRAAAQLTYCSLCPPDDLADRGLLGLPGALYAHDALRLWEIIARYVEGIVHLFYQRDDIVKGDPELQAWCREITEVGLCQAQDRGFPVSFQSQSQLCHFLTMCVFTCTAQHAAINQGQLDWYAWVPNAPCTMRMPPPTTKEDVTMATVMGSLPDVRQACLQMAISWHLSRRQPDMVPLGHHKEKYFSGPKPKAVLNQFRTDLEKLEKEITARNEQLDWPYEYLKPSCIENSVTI
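Purified human 12hLO (150 nM final) in 25 mM Hepes, 0.01% Triton X-100, pH 7.0 was preincubated 15 min at room temperature with compound. Then 40 uM arachidonic acid was added, 30 min. Hydroperoxide was read by Fe-XO absorbance ratio 573/405 nm.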
TDP1 cell CPT: DT40-hTDP1 cell growth loss with CPT; chicken DT40 Tdp1-/-;hTDP1 cells + 20 nM CPT, ATP luminescence, 48 h; 420,000 tested, 12% active; Potency, µM (doses to about 46.2 µM), most hits filed as inhibitors; also: nearly all actives have a fitted effect of over 55% in size
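Chicken DT40 Tdp1-/- cells stably complemented with human TDP1 were seeded at 400 cells/well in medium containing 20 nM camptothecin, exposed to pin-transferred compounds, and grown at 37 °C for at least 48 hr. Viability was read as ATP luminescence.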
HT1080NT lethal: kills 2HG-producing HT-1080-NT fibrosarcoma cells; HT-1080-NT fibrosarcoma viability, CellTiter-Glo ATP luminescence, 48 h; Potency, µM (doses to about 46.1 µM), actives largely listed as cytotoxic; 360,000 tested, 1.6% active; AID 686970;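 also: NT is the 2HG producing partner of a matched IDH1 knockdown line; nearly all actives have a fitted effect of over 55% in size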
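Viability of the 2HG-overproducing fibrosarcoma line after 48 hours of compound exposure at 37 degrees C was determined by luminescence with CellTiter-Glo, and concentration-effect curves were then fitted and categorized.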
DT40 TDP1 no CPT: qHTS for Inhibitors of human tyrosyl-DNA phosphodiesterase 1 (TDP1): qHTS in cells in absence of CPT. DT40 Tdp1-/- hTDP1 cells, no CPT, ATP luminescence, 48 h. Potency, µM (top dose mostly 46.2 µM), usual class: inhibitors. 420,000 tested, 15% active; also: nearly all actives have a fitted effect of over 55% in size
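Camptothecin absent (DMSO only). Human TDP1-complemented DT40 knockout cells, 400 cells/well, 37 °C for minimum 48 hr; ATP measured via CellTiter-Glo, 30 min dark incubation, luminescence.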
Numbers stand for hits; - = inactive; ? = inconclusive; . = no result shown; [ ] = dose if it differs, or a comment. Unless noted, calls follow the shape of the dose curve; as a rule, active = well fitted curve in the direction sought with a large enough effect; inconclusive = small, poorly fitted or top-dose-only effect, or another doubt; inactive = no such curve, though single readings can be large; an effect the other way counts as inactive or inconclusive.

SMILES	IL-1B inflam inh	HT1080 IDH1KD tx	12-LOX inh	TDP1 cell CPT	HT1080NT lethal	DT40 TDP1 no CPT
C1=Nc2ccccc2/C1=C/c1ccccc1	.	.	.	4.5µM	.	13µM
O=C(CSc1nc(-c2ccccc2)cn1-c1ccccc1F)Nc1ccc(F)cc1	.	.	-	18µM	.	?
C=C(C)COc1ccc2c(C)c(CC(=O)OC)c(=O)oc2c1C	-	-	.	18µM	-	12µM
COc1cc(C(=O)NC(=S)Nc2nc(-c3ccc(F)cc3)cs2)cc(OC)c1OC	-	-	-	-	-	-
Cn1c(SCc2ccc(F)cc2)nnc1-c1cc2ccccc2o1	.	.	-	.	.	.
CN(Cc1ccccc1F)C(=O)COC(=O)CCN=C1NS(=O)(=O)c2ccccc21	.	.	-	.	.	.
O=C(CSc1ccc(C(F)(F)F)cn1)Nc1ccccc1	-	-	-	-	-	-
CSc1ccc(S(=O)(=O)N2CCC(C(=O)N3CCc4ccccc4C3)CC2)cc1	-64	-	-	?	-	?
CCCN(C(=O)c1cn(C)c(=O)c2cc(OC)c(OC)cc12)c1cccc(C)c1	.	.	-	.	.	.
O=C(Nc1ccc(Br)cc1)c1cc2ccc(O)cc2oc1=O	.	.	-	.	.	.
Cc1ccc(OCC(O)CNC2CCCC2)c(C)c1 (stereo unspecified)	-	-	-	-	-	?
CCCn1cc(C(=O)n2nc(C)cc2C)c(S(=O)(=O)N2CCN(c3ccc(Cl)cc3)CC2)n1	.	.	-	.	.	.
CC(C)(C)NC(=O)CC1C[C@H](C(=O)N2CCOCC2)[C@@]2(C)c3[nH]c4ccccc4c3CCN2C1=O (stereo partly specified)	-	-	-	-	-	-
CC(=O)Nc1cccc(-c2ccnc3c2CC(C(=O)NCCc2ccccc2)O3)c1 (stereo unspecified)	-	?	-	4.6µM	?	2.9µM
Cc1cccc2c(=O)c3c(O)cc(OCC(=O)Nc4ccc(Br)cc4)cc3oc12	.	.	-	.	.	.
CCOc1ccccc1CNC(=O)c1ccc(Sc2ccc(Cl)cc2)c(NC(C)=O)c1	-	-	-	?	-	?
Cc1ccc(C(=O)Oc2oc(-c3ccco3)nc2C=Nc2ccc(Cl)cc2)cc1	-51.1	-	?	18.4µM	-	23.1µM
CC1=C(C(=O)Nc2ccc(Cl)cc2)C(c2ccccc2)n2ncc(C(=O)Nc3ccccc3)c2N1 (stereo unspecified)	.	.	-	21µM	.	15µM
Cc1sc2ncnc(N/N=C/c3cccc(O)c3)c2c1C	-	?	-	-	?	-
CC1(C)COC2(OC1)C(=O)Nc1ccccc12	-	-	-	-	-	-
COc1ccc(Nc2ncnc3c2cnn3Cc2ccccc2)cc1	-54.5	-	?	?	?	?
COc1cccc(OCc2cc(C(=O)N3CCC(c4ccncc4)CC3)no2)c1	-	?	-	15µM	?	8.2µM
COc1ccc(CCNC(=O)Cn2c(-c3cccs3)cc3cc(F)ccc32)cc1OC	.	.	-	7.3µM	.	9.2µM
O=C(NCCCN1CCOCC1)c1ccc2c(=O)n(Cc3ccccc3)c(=S)[nH]c2c1	-72.7	16.4µM	-	-	18.4µM	?
O=C(Cc1ccc(S(=O)(=O)N2CCOCC2)s1)Nc1ccc2c(c1)CCC2	?	-	-	-	-	?
SMILES	IL-1B inflam inh	HT1080 IDH1KD tx	12-LOX inh	TDP1 cell CPT	HT1080NT lethal	DT40 TDP1 no CPT
Cc1cccc(C=NNc2cc(N3CCOCC3)nc(OCCc3ccccn3)n2)c1	.	.	-	.	.	.
Cc1onc(-c2ccccc2)c1C(=O)Nc1sc2c(c1C(N)=O)CCC2	-50.2	-	-	-	-	?
Cc1c(C(=O)CN2CCN(c3ccccc3)CC2)c2ccccc2n1C	-	-	?	?	-	?
Cc1cc(OCC(=O)Nc2ccc(C(=O)OC(C)C)cc2)cc(C)c1Cl	.	.	-	.	.	.
COc1cc(NC(=O)C2CCCN2C(=O)C23CC4CC(CC(C4)C2)C3)cc(OC)c1OC (stereo unspecified)	.	.	-	.	.	.
Cc1cc(C)nc(N(C#N)CN2C(=O)c3ccccc3S2(=O)=O)n1	-	-	-	?	-	15µM
CSC(=S)NN=C(C)c1cccc(C)n1	?	?	-	0.033µM	-	0.018µM
C=C1C(=O)O[C@@H]2[C@H]3O[C@]3(C)CC/C=C(\C)CC[C@@H]12	-110	18µM	-	4.6µM	9.2µM	5.2µM
COc1ccc(C)cc1NC(=O)NCc1ccc2c(c1)CCN2C(=O)c1ccccc1	.	.	-	23µM	.	21µM
Cc1cccc(C(=O)OCc2cc(=O)n3c(C)csc3n2)c1	.	.	-	.	.	.
Cc1cc(C(=O)OC(C)C(=O)Nc2nc(-c3ccccc3)cs2)c(C)o1 (stereo unspecified)	-	-	-	-	?	-
CC(C)(C)OC(=O)CNC(=O)c1[nH]cnc1C(=O)NCCCCCN	-	-	-	-	-	-
CC(C)SC1=NC(C)(C)C=C(/C=C/c2ccc(Cl)cc2Cl)N1	-113.1	?	?	?	?	?
Cc1cccc(NC(=O)c2cc([N+](=O)[O-])ccc2Cl)c1O	-50.0	-	-	?	-	?
O=C(CCC1CC1)N1CCC(c2cc(Cc3ccccc3)[nH]n2)CC1	.	.	-	.	.	.
Cc1sc(NC(=O)c2cccs2)nc1-c1ccccc1	?	-	-	23µM	-	?
Cc1ccc(NC(=O)CN2C(=O)CC(c3ccc(F)cc3)=Nc3ccccc32)cc1F	.	.	-	11.6µM	.	11.6µM
O=C(CCS(=O)(=O)c1ccc(Br)cc1)N1CCN(Cc2ccccc2)CC1	-	-	-	-	-	?
COc1ccc(C(=O)N2CCc3c([nH]c4ccccc34)C2C(F)(F)F)cc1 (stereo unspecified)	-	-	-	?	-	?
CCCCn1c(=O)[nH]c(=O)c2c1nc(CCC(=O)OC)n2CC(C)C	.	.	-	.	.	.
O=C(Nc1ccccn1)c1cc(-c2ccco2)nc2ccccc12	.	.	40µM	.	.	.
Cn1c(=O)[nH]c(=O)c2c1nc(N1CCN(Cc3ccc(Cl)cc3)CC1)n2CCCc1ccccc1	.	.	-	.	.	.
COC(=O)c1ccc(CNC(=O)C(Cc2ccccc2)NC(=O)c2ccccc2)cc1 (stereo unspecified)	-	-	?	-	-	?
CC(=O)c1sc(-c2ccc(Cl)cc2)nc1C	-	-	-	-	-	-
COc1ccc(-c2nn(-c3ccccc3C)cc2CN2C[C@@H](C)O[C@@H](C)C2)cc1F	.	.	-	.	.	.
CCc1ccc(OC(=O)CSc2nnc(-c3ccc(OC)c(OC)c3)o2)cc1	.	.	-	-	.	-
COc1ccc(CNC(=O)Nc2nc(C(N)Cc3ccc(Cl)cc3)cs2)cc1 (stereo unspecified)	?	16.4µM	-	23.1µM	?	18.4µM
COc1ccc(CCC(=O)N2CCC3(CC2)NC(=O)N(c2cccc(Cl)c2)N3)cc1	.	.	2µM	.	.	.
CN1CCC(N(C)C(=O)c2ccc(Cl)c(S(=O)(=O)N3CCc4ccccc43)c2)CC1	-50	-	-	?	-	?
